“And” between values parts separate entries of the source, which are not always exact repeats. Equal entries are not always repeated. Records with an inconclusive call do not appear. Where a structure was tested more than once in an assay, its records may differ in their call. The source made the active and inactive calls. Unless noted, the call rests on the fitted dose curve; in most records, active means well fitted curve in the direction sought with a large enough effect; inconclusive means small, poorly fitted or top-dose-only effect, or another doubt; inactive means no such curve, though single readings can be large; an effect the other way counts as inactive or inconclusive.
Assays:
[1] = target: Glucocorticoid receptor (Homo sapiens) (UniProt P04150); assay: GR-GFP Redistribution (AID 450;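 active means compounds whose dose series gives a full or clear partial fitted curve of increased nuclear translocation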; further: potency means the concentration at half of the fitted maximal effect); settings: U2OS GR-GFP nuclear translocation, laser cytometry, 2 h
[2] = target: Glucocorticoid receptor (Homo sapiens) (UniProt P04150); assay: GR-EFC Redistribution (AID 451; calls by dose curve; further: potency means the concentration at half of the fitted maximal effect); settings: CHO-K1 GR-EFC translocation, beta-gal luminescence, 2 h
How it was run: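 Translocation of GR-ED fusion to nuclear EA restores b-gal, read by luminescence after 1 h room-temperature detection. Engineered CHO-K1 biosensor cells, 1,000/well, exposed 2 h at 37 C to titrations up to 46 uM final.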

[3] = target: 3',5'-cyclic-AMP phosphodiesterase 4B (Homo sapiens) (UniProt Q07343); assay: qHTS Assay for Inhibitors of PDE-IV (AID 607; active means well fitted activation curve with a large enough effect in the main read-out, with a control signal flat, not every such curve was filed as active; further: % of control where 0% means no effect); settings: HEK293 ACTOne CNG channel cells, membrane potential fluorescence; series mostly up to 22.9 µM
How it was run: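 The readout is membrane depolarisation from a cAMP-sensing CNG channel, detected with a potential dye at ex 535/em 590. Cells were HEK293-derived (endogenous PDE-IV) at 1000 cells/well, titrated up to 22.9 uM final.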

[4] = target: Mitogen-activated protein kinase 10 (Mus musculus) (UniProt Q61831); assay: JNK3 AlphaScreen Assay (AID 530; active means well fitted curve in either direction with a large enough effect, not every such curve was filed as active;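 further: kinase came from lysate of stimulated human HepG2 cells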; further: potency means the concentration at half of the fitted maximal effect); settings: JNK3 lysate, c-Jun phosphorylation; series mostly up to 57.1 µM
How it was run: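 Compound titrations were preincubated 15 minutes at room temperature with substrate, antibody and pre-activated JNK3-containing HepG2 lysate. Reactions were started with 10 uM ATP and stopped with EDTA-containing bead buffer for AlphaScreen detection.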

[5] = Cell Viability - N2a (AID 540); settings: N2a mouse neuroblastoma cell viability; activity change, negative = cytotoxicity: at 92.2 µM (top of the series);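 further: cells exposed to compound for 40 h at 37 °C; nearly all actives have a fitted effect of over 45% in size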; further: potency means the concentration at half of the fitted maximal effect;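 on activity change, negative = cytotoxicity: plate controls were DMSO alone for no effect and tamoxifen control for full effect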
How it was run: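 Luminescent ATP signal (CellTiter-Glo, 20 min at room temperature) served as the viability read-out after N2a cells were treated with compounds for 40 hours at 37 °C. Concentration-response data were fitted to the Hill equation for AC50.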

[6] = Cell Viability - HUV-EC-C (AID 542); settings: HUV-EC-C endothelial cell viability, qHTS; series mostly up to 92.2 µM; further: nearly all actives have a fitted effect of over 35% in size; further: potency means the concentration at half of the fitted maximal effect; on activity change, negative = cytotoxicity: on the % scale 0 is the no-effect control and ±100 the full control effect
How it was run: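 qHTS cytotoxicity: HUV-EC-C, 1000 cells/well, 5 hr settle, compound 40 hr 37 °C, CellTiter-Glo, luminescence. AC50 via Hill equation.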

[7] = Cell Viability - H-4-II-E (AID 543); settings: H-4-II-E rat hepatoma viability; series mostly up to 92.2 µM; further: nearly all actives have a fitted effect of over 35% in size; further: potency means the concentration at half of the fitted maximal effect
How it was run: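 Luminescent ATP signal (CellTiter-Glo) served as the viability read-out, with cytotoxicity seen as a concentration-dependent ATP drop. Cells were treated for 40 hours in complete medium. AC50 values derive from Hill-equation modelling.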

[8] = Cell Viability - SH-SY5Y (AID 544); settings: SH-SY5Y neuroblastoma cell viability; viability change, negative = cytotoxic: at 92.2 µM (top of the series); further: nearly all actives have a fitted effect of over 55% in size; further: potency means the concentration at half of the fitted maximal effect
How it was run: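 Luminescent ATP read-out (CellTiter-Glo) measures loss of viable SH-SY5Y neuroblastoma cells after 40 hr compound exposure at 37 °C. AC50 values derive from standard Hill modelling of qHTS concentration-response data.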

[9] = Cell Viability - Renal Proximal Tubule (AID 545); settings: renal proximal tubule cells viability, primary cells of rat origin; activity change, negative = cytotoxicity: at 91.7 µM (top of the series); further: nearly all actives have a fitted effect of over 40% in size
How it was run: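 Rat kidney proximal tubule cells, freshly isolated; 1000 cells/well, 5 hr settle, compound 40 hr 37 °C. CellTiter-Glo 20 min RT, luminescence read. AC50 by standard Hill fit.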

[10] = Cell Viability - Mesenchymal (AID 546); settings: mesenchymal cells viability, qHTS; activity change, negative = cytotoxicity: at 91.7 µM (top of the series);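 further: cells exposed to compound for 40 hours before reading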
How it was run: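 AC50 values reflect the drop in intracellular ATP in a human kidney mesenchymal line derived from normal glomeruli. Treatment lasts 40 hr at 37 °C in complete medium, and the signal comes from CellTiter-Glo luminescence.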

[11] = Cellular Toxicity (caspase-3) HepG2 (AID 654); settings: HepG2 caspase-3 activation, luminescence; series mostly up to 92.2 µM;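 further: cells exposed to compound for 16 hours before reading; 0% = DMSO alone and 100% = caspase signal from 100 µM tamoxifen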
How it was run: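 Cells plated 5 hr at 37 °C, compound added, incubated 16 hr at 37 °C. Caspase-Glo 3/7 reagent followed, 20 min at room temperature, then luminescence read. Activation scored as signal increase; AC50 from Hill fit.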

[12] = Cellular Toxicity (caspase-3) Jurkat (AID 655); settings: Jurkat caspase-3 activation, luminescence; series mostly up to 92.2 µM;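 further: cells exposed to compound for 16 h at 37 °C before reading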; further: potency means the concentration at half of the fitted maximal effect
How it was run: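 Luminescent caspase-3/7 readout (aminoluciferin substrate cleavage) in human T-cell leukemia Jurkat cells after 16 hr compound exposure. Concentration-response normalized to DMSO and 100 uM tamoxifen; AC50 by standard Hill equation.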

[13] = Cellular Toxicity (caspase-3) HUV-EC-C (AID 656); settings: HUV-EC-C cells, caspase-3 activation (apoptosis), vehicle = 0, 100 µM tamoxifen = 100%; series mostly up to 92.2 µM
How it was run: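 Luminescent caspase-3/7 activation (aminoluciferin substrate cleavage) in HUV-EC-C cells after 16 hr compound exposure, 37°C. Signal normalized to DMSO basal and 100 uM tamoxifen as 100%; AC50 from concentration-response fitted with the Hill equation.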

[14] = Cellular Toxicity (caspase-3) SHSY5Y (AID 657); settings: SH-SY5Y caspase-3 activation, DMSO zero, 10 µM staurosporine = 100%; series mostly up to 91.7 µM;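 further: cells exposed to compound for 16 hours at 37 °C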
How it was run: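 Luminescent caspase-3/7 readout (aminoluciferin release) in SH-SY5Y cells after 16 h compound exposure in complete medium. Activity scaled between DMSO basal and 10 uM staurosporine as 100%; concentration-response fitted to Hill equation for AC50.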

[15] = Cellular Toxicity (caspase-3) BJ (AID 658); settings: BJ fibroblasts, luminescence, normalized: DMSO 0%, staurosporine 100%; series mostly up to 91.7 µM
How it was run: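 Readout: Caspase-Glo 3/7 luminescence increase in BJ cells after 16 hr treatment at 37 °C. Staurosporine and tamoxifen served as positive controls; AC50 values came from Hill modelling of data normalized to DMSO and 10 uM staurosporine.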

[16] = Cellular Toxicity (caspase-3) MRC-5 (AID 659); settings: MRC-5 cells, luminescence, normalized: DMSO 0%, 10 µM staurosporine 100%; series mostly up to 91.7 µM
How it was run: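 Concentration-dependent caspase 3/7 activation is measured in human normal lung fibroblasts (MRC-5) following 16-hour treatment. AC50 values come from standard Hill-equation modeling of luminescence normalized to DMSO and 10 uM staurosporine.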

[17] = Cellular Toxicity (caspase-3) Mesangial (AID 660); settings: mesangial cells; Potency: caspase-3 activation; series mostly up to 91.7 µM;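 further: combined caspase 3 and 7 activity read by Caspase-Glo luminescence; cells exposed to compound for 16 h before the caspase read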
How it was run: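 Mesangial cells, 1000/well, 5 h settle at 37 °C; compound 16 h, 37 °C; Caspase-Glo 3/7 reagent 20 min RT; luminescence. Norm.: DMSO = 0%, tamoxifen 100 uM = 100%. AC50, Hill fit.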

[18] = Cellular Toxicity (caspase-3) SK-N-SH (AID 661); settings: SK-N-SH caspase-3 activation, qHTS; series mostly up to 91.7 µM
How it was run: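 Human neuroblastoma SK-N-SH, 1500 cells/well, 5 hr pre-incubation, then compound 16 hr, 37 °C. Caspase-Glo 3/7 reagent, 1 hr RT, luminescence. Norm. to DMSO/10 uM staurosporine; Hill-fit AC50.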

[19] = Cellular Toxicity (caspase-3) Hek293 (AID 664); settings: HEK293 caspase-3 activation, DMSO = 0%, 100 µM tamoxifen = 100%; at 92.2 µM (top of the series);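 further: cells exposed to compound for 16 h at 37 °C before readout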
How it was run: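 Cells plated, 5 hr at 37 °C; compounds added; 16 hr at 37 °C; Caspase-Glo 3/7 reagent, 20 min RT; luminescence read. Activation expressed relative to DMSO and 100 uM tamoxifen, AC50 by Hill model.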

[20] = Cellular Toxicity (caspase-3) H-4-II-E (AID 663); settings: H-4-II-E rat hepatoma, scaled: DMSO 0%, 100 µM tamoxifen 100%; at 92.2 µM (top of the series);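 further: cells exposed to compound for 16 hr before readout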
How it was run: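 Apoptosis induction is scored as increased luminescence from caspase 3/7 substrate cleavage in rat hepatoma H-4-II-E cells exposed to compound for 16 hr. Activity is scaled between DMSO and 100 uM tamoxifen.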

Sequence of 3',5'-cyclic-AMP phosphodiesterase 4B (Homo sapiens) (Q07343 whole entry, looked up): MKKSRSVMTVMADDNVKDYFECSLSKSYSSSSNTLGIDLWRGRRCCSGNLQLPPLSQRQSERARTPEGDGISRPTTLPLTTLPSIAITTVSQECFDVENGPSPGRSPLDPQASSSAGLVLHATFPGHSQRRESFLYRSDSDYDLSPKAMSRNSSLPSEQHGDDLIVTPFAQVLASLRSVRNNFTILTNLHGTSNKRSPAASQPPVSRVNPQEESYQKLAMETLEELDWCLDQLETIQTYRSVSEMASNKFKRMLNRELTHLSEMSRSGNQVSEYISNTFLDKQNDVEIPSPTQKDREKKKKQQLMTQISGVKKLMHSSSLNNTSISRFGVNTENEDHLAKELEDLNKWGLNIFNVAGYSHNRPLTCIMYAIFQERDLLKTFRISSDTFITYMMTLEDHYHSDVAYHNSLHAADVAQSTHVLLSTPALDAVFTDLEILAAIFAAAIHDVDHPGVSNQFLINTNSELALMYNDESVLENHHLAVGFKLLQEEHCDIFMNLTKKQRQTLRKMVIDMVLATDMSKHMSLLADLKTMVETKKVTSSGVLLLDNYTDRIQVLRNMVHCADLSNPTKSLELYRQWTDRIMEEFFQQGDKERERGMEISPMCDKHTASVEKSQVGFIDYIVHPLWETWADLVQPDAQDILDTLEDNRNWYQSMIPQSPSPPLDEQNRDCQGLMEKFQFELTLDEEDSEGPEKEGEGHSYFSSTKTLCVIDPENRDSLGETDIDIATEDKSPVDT
Sequence of Glucocorticoid receptor (Homo sapiens) (P04150 whole entry, looked up, the tested form may be a part): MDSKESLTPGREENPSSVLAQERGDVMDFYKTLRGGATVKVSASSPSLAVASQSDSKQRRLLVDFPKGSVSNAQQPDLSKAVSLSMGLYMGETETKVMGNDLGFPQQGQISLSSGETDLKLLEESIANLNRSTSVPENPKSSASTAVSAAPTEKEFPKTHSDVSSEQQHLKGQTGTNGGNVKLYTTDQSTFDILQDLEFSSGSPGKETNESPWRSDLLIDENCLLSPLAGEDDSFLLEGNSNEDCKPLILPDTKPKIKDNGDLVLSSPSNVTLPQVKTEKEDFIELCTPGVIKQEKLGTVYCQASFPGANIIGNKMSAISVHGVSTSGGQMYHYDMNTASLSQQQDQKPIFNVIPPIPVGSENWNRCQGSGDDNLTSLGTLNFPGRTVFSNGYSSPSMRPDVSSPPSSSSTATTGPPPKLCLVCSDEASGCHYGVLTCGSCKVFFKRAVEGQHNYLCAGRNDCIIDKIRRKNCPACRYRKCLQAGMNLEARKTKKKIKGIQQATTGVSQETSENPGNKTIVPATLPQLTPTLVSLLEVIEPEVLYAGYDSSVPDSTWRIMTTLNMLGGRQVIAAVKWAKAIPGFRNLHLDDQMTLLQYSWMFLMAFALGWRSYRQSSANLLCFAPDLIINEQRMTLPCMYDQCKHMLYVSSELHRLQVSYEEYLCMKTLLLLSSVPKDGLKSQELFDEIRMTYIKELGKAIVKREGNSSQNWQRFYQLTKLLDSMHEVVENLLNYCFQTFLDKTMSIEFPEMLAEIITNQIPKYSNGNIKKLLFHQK

COc1cccc(C(=O)NCCN2CCN(c3ccc(Cl)cc3)CC2)c1
inactive: Potency [1] > 46 µM | Potency [2] > 46 µM | outcome [3]

O=C(O)CC[C@@H](C(=O)O)N1C(=O)c2ccccc2C1=O
inactive: Potency [1] > 46 µM | Potency [4] | outcome [3]

O=C(O)c1ccccc1Nc1cccc(C(F)(F)F)c1
inactive: Potency [1] > 20.6 µM | Potency [4]

c1cnc2c(c1)ccc1cccnc12
inactive: Potency [1] > 46 µM | Potency [4] | Potency [10] | outcome [3] | Potency [11] | outcome [13] | outcome [14] | outcome [15] | outcome [16] | Potency [17] | Potency [18] | caspase-3 activation [19] -4.62%
active: Potency [5] 3.98 µM | Potency [6] 12.6 µM | Potency [7] 2.51 µM | Potency [8] 5.01 µM | activity change, negative = cytotoxicity [9] -87.9% | Potency [12] 6.31 µM

O=c1[nH]c2cc(C(F)(F)F)ccc2n1-c1cc(C(F)(F)F)ccc1O
inactive: Potency [1] > 46 µM | Potency [2] > 46 µM | outcome [3]

N=C(N)SCCc1ccc(CCSC(=N)N)cc1
inactive: Potency [1] > 46 µM | Potency [4] | outcome [3]

O=C(O)Cc1ccc(-c2ccccc2)cc1
inactive: Potency [1] > 20.6 µM | Potency [4] | outcome [3]

O=c1[nH]c2cc([N+](=O)[O-])c([N+](=O)[O-])cc2[nH]c1=O
inactive: Potency [1] > 46 µM | Potency [2] > 46 µM | Potency [4] | outcome [3]

Cc1c(N)c(=O)n(-c2ccccc2)n1C
inactive: Potency [1] > 20.6 µM | Potency [4] | outcome [3]

CC(=O)SCC[N+](C)(C)C
inactive: Potency [1] > 46 µM | Potency [4] | outcome [3]

O=S(=O)(c1cccc2c(I)cccc12)N1CCCNCC1
inactive: Potency [1] > 46 µM | Potency [4] | outcome [3]

N[C@H](CCCP(=O)(O)O)C(=O)O
inactive: Potency [1] > 46 µM | Potency [2] > 46 µM | Potency [4] | outcome [3]

Oc1cc2c(cc1O)CN(C(=S)NCCc1ccc(Cl)cc1)CCC2
inactive and 10 µM (active): Potency [4]
inactive: Potency [1] > 46 µM | outcome [3]

C[N+](C)(CCCCCC[N+](C)(C)CCCN1C(=O)c2cccc3cccc(c23)C1=O)CCCN1C(=O)c2cccc3cccc(c23)C1=O
inactive: Potency [1] > 46 µM | Potency [4] | outcome [3]

NC[C@@H]1O[C@H](C23CC4CC(CC(C4)C2)C3)Cc2c1ccc(O)c2O
inactive: Potency [1] > 46 µM | Potency [4] | outcome [3]

Cc1c(Nc2ncccc2C(=O)O)cccc1C(F)(F)F
inactive: Potency [4] | outcome [3]

CCCN(CC1CC1)c1nc(C)nc(Nc2c(Cl)cc(Cl)cc2Cl)c1Cl
inactive: Potency [1] > 46 µM | outcome [3]

CC1(C)S[C@@H]2[C@H](NC(=O)[C@H](N)c3ccccc3)C(=O)N2[C@H]1C(=O)O
inactive: Potency [4] | Potency [5] | Potency [6] | Potency [7] | Potency [8] | activity change, negative = cytotoxicity [9] -5.39% | Potency [10] | Potency [11] | Potency [12] | outcome [13] | outcome [14] | outcome [15] | outcome [16] | Potency [17] | Potency [18] | caspase-3 activation [20] 0.54% | caspase-3 activation [19] -0.638%

Source: PubChem BioAssay (NCATS)
